Measurements as given in PubChem BioAssay.
Where “and” joins values, the source holds several entries; their conditions need not be identical. Identical values can stand only once. Calls of active or inactive are those of the source.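 How the source made its calls, unless noted: active means thallium flux through the channel raised or lowered by more than 3 SD from vehicle-only wells, actives on both sides; inactive means the rest.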

Key:
[1] = Wnt pathway potentiators raising nuclear beta-catenin – imaging, WNT3A-conditioned medium, mouse C2C12, NPC library, primary screen (AID 1117326; in the data active means nuclear beta-catenin stimulation mostly above about 4.2%, no sharp cut-off; inactive means mostly below about 10%); conditions: stronger effect = higher value
[2] = stimulators of insulin release from INS-1E, primary screen, cell-based, 5 mM glucose, NPC library (AID 1117329;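 active means compound raises insulin release from rat beta cells at 5 mM glucose, no numeric limit stated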); conditions: rat INS-1E insulin secretion, at 10 µM, stronger effect = higher value
[3] = growth inhibition of GSK3B-pretreated HCT116 cells – cell-based, CellTiter-Glo, 0.2 to 20 µM (AID 1117336;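 active means compounds lowering colon cancer cell viability after pretreatment blocking the GSK3B kinase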); conditions: HCT116 viability after GSK3B inhibitor, at 20 µM, stronger effect = higher value
[4] = inhibition of endothelial tube formation, primary screen, imaging, VEGF stimulated, CD31 staining, tube area, NPC library (AID 1117340;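 active means compound that reduces growth-factor-driven endothelial tube area in a mixed cell culture, no cutoff stated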); conditions: VEGF-stimulated ADSC/ECFC co-culture, at 10 µM, stronger effect = higher value
[5] = GLP1 release stimulators, primary, NCI-H716, NPC library (AID 1117341;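 active means compound raises GLP1 secretion from the human gut endocrine cells, with no numeric limit stated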); conditions: NCI-H716 cells, at 10 µM, stronger effect = higher value
[6] = HCT116 colon cancer cell growth inhibition, primary screen, CellTiter-Glo luminescence, NPC library (AID 1117342;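 active means compounds that lower survival of HCT116 colon cancer cells in the luminescence readout, no numeric limit stated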); conditions: at 20 µM (top of the series)
[7] = reduced SW480 viability measured with CellTiter-Glo, NPC library, primary (AID 1117343;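 active means compounds that lower viability of the colon cancer cells in the luminescence readout, with no numeric limit stated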); conditions: CellTiter-Glo luminescence; at 20 µM (top of the series)
[8] = NPC library primary testing for decreased DLD-1 cell viability via CellTiter-Glo (AID 1117346;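 active means compounds that lower survival of DLD-1 colon cancer cells in the luminescence readout, no cutoff given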); conditions: DLD-1 viability, CellTiter-Glo luminescence; at 20 µM (top of the series)
[9] = target: 6-phosphogluconate dehydrogenase, decarboxylating (Homo sapiens) (UniProt P52209); experiment: inhibition of human phosphogluconate dehydrogenase – biochemical, recombinant enzyme, NADPH absorbance, primary screen (AID 1159550;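 active means at least 20% inhibition of 6-phosphogluconate dehydrogenase activity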); conditions: recombinant 6PGD, NADPH absorbance 341 nm; at 10 µM; stronger effect = higher value
[10] = modulation of C. elegans fzo-1 (AID 1259413; call rule not given here;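 further: fzo-1 mutant C. elegans worms in liquid wells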); conditions: C. elegans fzo-1 modulator screen, mean read-out; stronger effect = higher value
[11] = EMT-state selective cytotoxicity in co-culture – imaging, PC-3E GFP, TEM4-18 mCherry, primary screen (AID 1345086;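 active means compounds killing one labelled cell type while sparing the other, by normalised counts and ratio limits, not self-fluorescent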;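 on all read-outs here: cells exposed to compound for 72 h before imaging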;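 on red/green cell ratio (normalised): normalised mesenchymal count divided by normalised epithelial count so high means epithelial killing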); conditions: PC-3E GFP / TEM4-18 mCherry co-culture, imaging cell counts, at 1 µM; for red/green cell ratio (normalised): actives lie on both sides, counts scaled to control wells, 1 = unselective
[12] = MELAS cybrid and Rieske KO viability enhancers – cell-based, MELAS cybrids, Rieske KO mouse fibroblasts, CellTiter-Glo, primary screen (AID 1508586;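 active means mean z-score across replicates of 1.96 or higher in either the MELAS or the Rieske mutant cell line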;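 further: z relative to plate mean and SD of compound and empty wells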); conditions: low glucose
[13] = target: NAD(+) hydrolase SARM1 (Homo sapiens) (UniProt Q6SZW1); experiment: blocking NAD cleavage by SARM1 SAM-TIR – cell lysate, NAD-Glo luminescence (AID 1508614;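 active means compound whose remaining NAD level is above about 45 nM, limit read from the data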); conditions: SAM-TIR HEK293T lysate NADase, at 1 µM, stronger effect = higher value
[14] = target: Mitogen-activated protein kinase 7 (Homo sapiens) (UniProt Q13164); experiment: Gal4-ERK5 driven luciferase induction – cell-based, HTS, primary screen (AID 1508626;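 active means luciferase signal above three times the same-plate solvent-only control wells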;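 further: luciferase driven by Gal4-ERK5 fusion binding five Gal4 sites before minimal TATA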); conditions: HeLa Gal4-ERK5 transactivation, 18 h, at 5 µM, stronger effect = higher value
F380Y = experiment: BK channel mutant inhibitors and activators – cell-based, U2OS BacMam, thallium flux, beta subunits, selectivity assay, profiling panel (AID 1259406); conditions: U2OS BacMam BK variants, at 30 µM;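 further: initial slope of Thallos dye fluorescence rise after thallium is added; log ratio against the mean of 0.3% DMSO vehicle wells on the same plate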
F380Y/beta1 = experiment: as above; conditions: U2OS BacMam BK variants, at 30 µM
F380Y/beta2Delta = experiment: as above; conditions: U2OS BacMam BK variants, at 30 µM
F380Y/beta4 = experiment: as above; conditions: U2OS BacMam BK variants, at 30 µM
[15] = measured here: epithelial PC-3E GFP cell survival
[16] = measured here: mesenchymal TEM4-18 mCherry cell survival
[17] = MELAS cybrid survival, CellTiter-Glo 48 h, stronger effect = higher value
[18] = Rieske KO mouse fibroblast survival, CellTiter-Glo 72 h

6-phosphogluconate dehydrogenase, decarboxylating (Homo sapiens), sequence (P52209 whole entry, looked up): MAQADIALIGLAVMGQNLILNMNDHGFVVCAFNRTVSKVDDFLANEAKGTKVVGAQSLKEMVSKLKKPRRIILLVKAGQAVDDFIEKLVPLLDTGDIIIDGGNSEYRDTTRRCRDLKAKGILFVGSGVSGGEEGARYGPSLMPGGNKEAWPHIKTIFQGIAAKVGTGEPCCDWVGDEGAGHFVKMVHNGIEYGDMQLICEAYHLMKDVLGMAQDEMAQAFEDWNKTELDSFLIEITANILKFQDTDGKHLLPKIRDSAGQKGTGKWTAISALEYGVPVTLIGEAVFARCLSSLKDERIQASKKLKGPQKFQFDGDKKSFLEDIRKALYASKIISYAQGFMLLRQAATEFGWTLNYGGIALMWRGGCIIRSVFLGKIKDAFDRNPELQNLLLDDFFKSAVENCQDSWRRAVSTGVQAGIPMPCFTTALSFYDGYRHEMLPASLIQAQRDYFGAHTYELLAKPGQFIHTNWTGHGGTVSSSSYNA
Mitogen-activated protein kinase 7 (Homo sapiens), sequence (Q13164 whole entry, looked up, the tested form may be a part): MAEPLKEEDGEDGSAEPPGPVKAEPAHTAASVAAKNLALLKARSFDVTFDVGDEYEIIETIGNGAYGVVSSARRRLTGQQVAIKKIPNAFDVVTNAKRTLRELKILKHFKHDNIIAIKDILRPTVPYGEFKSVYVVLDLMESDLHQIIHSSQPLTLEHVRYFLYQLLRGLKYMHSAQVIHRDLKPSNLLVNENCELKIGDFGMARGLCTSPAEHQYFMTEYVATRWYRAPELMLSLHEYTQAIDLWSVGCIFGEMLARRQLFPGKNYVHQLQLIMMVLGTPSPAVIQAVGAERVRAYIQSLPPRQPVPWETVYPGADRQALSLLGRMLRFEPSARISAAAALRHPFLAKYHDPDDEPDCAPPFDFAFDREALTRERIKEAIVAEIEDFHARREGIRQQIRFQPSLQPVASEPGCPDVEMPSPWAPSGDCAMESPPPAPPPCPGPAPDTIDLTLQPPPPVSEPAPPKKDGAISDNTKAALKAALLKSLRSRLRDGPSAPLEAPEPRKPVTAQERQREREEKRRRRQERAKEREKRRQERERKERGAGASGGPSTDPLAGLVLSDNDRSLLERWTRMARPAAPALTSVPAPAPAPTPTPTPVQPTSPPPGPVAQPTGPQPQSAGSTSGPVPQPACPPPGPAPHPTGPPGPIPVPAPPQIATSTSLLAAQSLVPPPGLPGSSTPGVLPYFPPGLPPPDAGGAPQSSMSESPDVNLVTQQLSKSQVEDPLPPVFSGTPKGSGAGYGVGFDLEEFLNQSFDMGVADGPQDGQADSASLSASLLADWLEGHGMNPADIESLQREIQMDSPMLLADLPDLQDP
NAD(+) hydrolase SARM1 (Homo sapiens), sequence (Q6SZW1 whole entry, looked up, the tested form may be a part): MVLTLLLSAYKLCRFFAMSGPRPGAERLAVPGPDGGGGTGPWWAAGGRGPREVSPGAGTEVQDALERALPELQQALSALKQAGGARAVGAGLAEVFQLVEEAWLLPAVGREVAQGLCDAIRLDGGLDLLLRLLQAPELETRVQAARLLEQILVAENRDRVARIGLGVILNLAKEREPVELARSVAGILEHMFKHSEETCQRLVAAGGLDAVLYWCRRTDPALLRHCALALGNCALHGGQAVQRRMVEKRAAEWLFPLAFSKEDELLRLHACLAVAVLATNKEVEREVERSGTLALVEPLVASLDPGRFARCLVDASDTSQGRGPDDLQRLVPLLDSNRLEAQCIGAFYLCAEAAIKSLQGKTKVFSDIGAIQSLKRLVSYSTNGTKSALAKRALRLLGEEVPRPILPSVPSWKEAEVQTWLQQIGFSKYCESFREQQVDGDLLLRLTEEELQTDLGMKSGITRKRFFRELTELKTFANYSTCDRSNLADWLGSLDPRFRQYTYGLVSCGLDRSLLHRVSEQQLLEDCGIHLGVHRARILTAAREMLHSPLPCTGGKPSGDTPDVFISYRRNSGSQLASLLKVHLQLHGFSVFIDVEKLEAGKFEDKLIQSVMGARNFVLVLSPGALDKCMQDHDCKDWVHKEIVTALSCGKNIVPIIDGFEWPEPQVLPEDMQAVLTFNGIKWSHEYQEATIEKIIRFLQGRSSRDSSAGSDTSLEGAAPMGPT

OC(Cn1cncn1)(Cn1cncn1)c1ccc(F)cc1F
1.22: normalised cell number [11, 15]
inactive: nuclear beta-catenin stimulation ([1]; at 10 µM) 1.7% | insulin secretion stimulation [2] 4.05% | viability decrease [3] 19.2% | tube area decrease [4] -10% | GLP1 secretion stimulation [5] 1% | inhibition of viability [6] 1.7% | viability decrease (inhibition) [7] 7.1% | viability decrease (inhibition) [8] 2.4% | inhibition [9] 9% | mean signal [10] 277 | red/green cell ratio (normalised) [11] 1.28 | z-score [12, 17] -0.408 and -0.874 and -0.724 | remaining NAD [13] 14 nM | luciferase signal [14] 32 AU | log fold change Tl+ flux (F380Y) 0.0166 | log fold change Tl+ flux (F380Y/beta1) -0.0268 | log fold change Tl+ flux (F380Y/beta2Delta) -0.000209 | log fold change Tl+ flux (F380Y/beta4) 0.0309
1.57: normalised cell number [11, 16]
1.1%: nuclear beta-catenin stimulation ([1]; stimulation, at 2 µM)
-0.288 and -0.48 and -0.41: z-score [12, 18]

CC(C)Cc1ccc(C(C)C(=O)O)cc1 (stereo unspecified)
-0.22 and -1.3: z-score [12, 18]
1.7%: nuclear beta-catenin stimulation ([1]; stimulation, at 2 µM)
1.11: normalised cell number [11, 15] | normalised cell number [11, 16]
inactive: nuclear beta-catenin stimulation ([1]; at 10 µM) 0.3% | insulin secretion stimulation [2] -2.6% | viability decrease [3] -2.1% | tube area decrease [4] 0.9% | GLP1 secretion stimulation [5] 0.1% | inhibition of viability [6] -7.8% | viability decrease (inhibition) [7] 21.6% | viability decrease (inhibition) [8] 16.6% | inhibition [9] -4.32% | mean signal [10] 242 | red/green cell ratio (normalised) [11] 1 | z-score [12, 17] 0.0693 and -0.542 | remaining NAD [13] 10 nM | luciferase signal [14] 24 AU | log fold change Tl+ flux (F380Y) 0.0419 | log fold change Tl+ flux (F380Y/beta1) -0.0217 | log fold change Tl+ flux (F380Y/beta2Delta) 0.0321 | log fold change Tl+ flux (F380Y/beta4) 0.0254

CC1(C)O[C@@H]2[C@@H](CO[C@@]3(COS(N)(=O)=O)OC(C)(C)O[C@@H]23)O1
inactive: nuclear beta-catenin stimulation ([1]; at 10 µM) -1.6% | insulin secretion stimulation [2] -0.2% | viability decrease [3] -4.2% | tube area decrease [4] 14.7% | GLP1 secretion stimulation [5] -0.1% | inhibition of viability [6] -8.2% | viability decrease (inhibition) [7] -0.9% | viability decrease (inhibition) [8] -7.1% | inhibition [9] 5.76% | mean signal [10] 229 | red/green cell ratio (normalised) [11] 1.43 | z-score [12, 17] 0.776 | remaining NAD [13] 10 nM | luciferase signal [14] 24 AU | log fold change Tl+ flux (F380Y) -0.00202 | log fold change Tl+ flux (F380Y/beta1) 0.0196 | log fold change Tl+ flux (F380Y/beta2Delta) 0.0184 | log fold change Tl+ flux (F380Y/beta4) 0.0387
1.11: normalised cell number [11, 15]
1.58: normalised cell number [11, 16]
0.6%: nuclear beta-catenin stimulation ([1]; stimulation, at 2 µM)
0.627: z-score [12, 18]
